# TRPML1 inh – qHTS for Inhibitors of the Human Mucolipin Transient Receptor Potential 1 (TRPML1); Mucolipin-1 (Homo sapiens), Q9GZU1; TRPML1-inducible cells, Ca2+ dye fluorescence, FDSS; active compounds read low; inhibition of EC80 agonist-evoked calcium signal; activity change, negative = inhibition, % (no concentration beside the values); 390,000 compounds, 0.02% hits; in the data active means activity change below about -50%; inconclusive means between about -30% and that limit;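 further: stimulus is agonist 54-4 at its EC80 concentration; on the % scale 0 is the no-effect control and ±100 the full control effect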
#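 Tet-induced TRPML1-DL cells loaded with Ca8 no-wash calcium dye were read kinetically on FDSS. Compound addition was followed by EC80 agonist 54-4 (4 uM final); inhibition was read over 110 s.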
# KCNH2 WT inh – qHTS for Inhibitors of KCHN2 3.1: Wildtype qHTS; 340,000 compounds, 0.37% hits; AID 720551, 2013; activity change, % at 1.84 µM; Voltage-gated inwardly rectifying potassium channel KCNH2 (Homo sapiens), Q12809; U2OS, BacMam KCNH2, thallium flux FluxOr; active compounds read low;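 active means maximum activity change below -70%; inconclusive means maximum activity change between -70% and -50%; inactive means maximum activity change above -50%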; further: on the % scale 0 is the no-effect control and ±100 the full control effect
#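 U2OS cells transduced with wild-type KCNH2 virus are loaded with FluxOr dye for 45 min, and thallium flux is measured in kinetic reads before and after stimulation buffer. Rate constants are normalized to DMSO controls.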
# KCNH2 3.1 block – qHTS for Inhibitors of KCHN2 3.1: Mutant qHTS. Potassium voltage-gated channel subfamily H member 2, brain isoform KCNH2 3.1 (human). U2OS KCNH2 3.1, thallium flux FluxOr; active compounds read low. activity change, % (tested at about 1.8 µM). 340,000 compounds, 0.95% hits. AID 720553, 2013;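 active means maximum activity change below -70%; inconclusive means maximum activity change from -70% to -50%; inactive means maximum activity change above -50%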;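 further: thallium influx rate constant from kinetic fluorescence after stimulation buffer; on the % scale 0 is the no-effect control and ±100 the full control effect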
#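 U2OS cells transduced with KCNH2 3.1 mutant virus (1.77 x 10^8 /mL, 4 h), plated overnight at 37 C, loaded 45 min with FluxOr dye plus Red40 quencher. Thallium flux rate constant from kinetic reads after stimulation buffer, normalised to controls.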
# PTAP TSG101 blk – qHTS Assay for Iinhibitors of HIV-1 Budding by Blocking the Interaction of PTAP/TSG101; Tumor susceptibility gene 101 protein (Homo sapiens), Q99816; Fluorescence polarization, FITC-PTAP peptide / Tsg101 binding; Potency, µM (highest dose often 115 µM), for inactives: at the highest dose activity change, negative = inhibition, most hits filed as inhibitors; 340,000 tested, under 10 active; AID 493005, 2010; active means well fitted inhibition curve with a large enough effect in the main read-out, with a control signal flat, not every such curve was filed as active; inconclusive means small, poorly fitted or top-dose-only effect, or effect the other way, or a change in a side signal; inactive means no such curve, though single readings can be large or run the other way; further: potency means the concentration at half of the fitted maximal effect; % of control where 0% means no effect
#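 Tsg101 binding domain (10 uM final) was mixed with compound and a FITC-labeled PTAP peptide (50 nM final) in HEPES pH 7.5 buffer with NaCl, Tween 20, EDTA and TCEP; fluorescence polarization was read after 20 min at r.t.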
# GRP78 ERSR act – qHTS for Inducers of the Endoplasmic Reticulum Stress Response (ERSR) in Human Glioma: qHTS. U87-MG GRP78 promoter luciferase reporter, 16 h. AID 602332, 2012. 420,000 compounds, 0.02% hits. Potency, µM, for inactives: top-dose activation, hits mostly activators; active means well fitted activation curve with a large enough effect; inconclusive means small, poorly fitted or top-dose-only effect; inactive means no such curve, though single readings can be large or run the other way; further: potency means the concentration at half of the fitted maximal effect; series mostly up to about 76 µM; % of control where 0% means no effect; nearly all actives have a fitted effect of over 35% in size
#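 ERSR induction read as luciferase luminescence (Bright-Glo, 10 min at room temperature) in stably transfected human U87-MG glioma cells exposed to compounds for 16 h, using GRP78 as sensor.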
# TRPML1 ag – qHTS for Agonists of the Human Mucolipin Transient Receptor Potential 1 (TRPML1); Mucolipin-1 (Homo sapiens), Q9GZU1; TRPML1-expressing cells, Ca2+ dye fluorescence, FDSS; activation, % (test concentration not listed); 410,000 compounds, 0.12% hits; AID 624414, 2012; in the data active means activation above about 50%; inconclusive means mostly about 30% to 49%; further: 0% is about no effect
#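 TRPML1-DL cells, Tet-induced overnight (~16 h, 37 degrees C), loaded 45-90 min at room temperature with Ca8 no-wash calcium dye plus quencher. FDSS fluorescence: 10 s baseline, compound pin-transfer, 110 s agonist read, then EC80 54-4 (4uM final) and 110 s antagonist read.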
# Numbers without * were called inactive; i = inactive; ? = inconclusive; . = not tested or not shown. Compounds with a hit are over-represented: about 1% of the library has one in this group of screens.
SMILES,TRPML1 inh,KCNH2 WT inh,KCNH2 3.1 block,PTAP TSG101 blk,GRP78 ERSR act,TRPML1 ag
CCOc1ccc(C(=O)N2CCC3(CC2)NCCc2[nH]cnc23)cc1,-7,-14,-89*,-3%,-3%,0
Cn1nc(-c2ccc(Cl)cc2)c2cc(C(=O)N3CCN(c4ccccc4)CC3)sc21,17,10,-32,-6%,-4%,0
CCOc1ccc(CN2CCN(Cc3cc4ccccc4o3)CC2CCO)cc1 (stereo not drawn),3,-48,-107*,-8%,-5%,2
CCOC(=O)c1nnn(CC(=O)N2N=C(c3ccc(Cl)cc3)CC2c2ccc(OC)cc2)c1C(=O)OCC (stereo not drawn),42,-76*,?,-2%,-4%,2
O=C(/C=C/c1ccccc1)CC(O)(c1ccccc1)C(F)(F)C(F)F (stereo not drawn),-6,-34,-9,-9%,11µM*,59*
COc1ccc(NC(=O)CSc2nnnn2C2CC3C=CC2C3)cc1 (stereo not drawn),11,-81*,-3,-7%,4%,-1
Cc1ccc(NC(=S)NCCN(C2CCCCC2)C2CCCC2)cc1C,4,11,-34,0%,-4%,-1
CCOc1ccc(S(=O)(=O)N2CN(c3cccc(C(C)=O)c3)c3nc4ccccc4nc32)cc1,-21,-4,-23,0%,-3%,64*
COc1ccc(OC)c(/C=C/C(=O)N2CCCc3ccccc32)c1,-6,-6,11,1%,-2%,3
Cc1ccnc(NC(=O)c2cccc(S(=O)(=O)N3CCN(c4ccc(F)cc4)CC3)c2)c1,28,-26,-72*,-6%,-4%,1
COc1ccc(C(=O)NCC2Cc3cccc(-c4cncnc4)c3O2)c(OC)c1OC (stereo not drawn),.,.,.,.,-4%,.
COc1ccc(C)cc1NC(=O)CN1CCN(c2ccccc2F)CC1,14,-3,0,-3%,6%,2
Cc1cnc(C)c(-c2ccc3c(c2)CC(CNC(=O)Cc2c(C)[nH]c4ccccc24)O3)n1 (stereo not drawn),.,.,.,.,-4%,.
CCOC(=O)N1CCC(N2CCCC(C(=O)c3cccc(OC)c3)C2)CC1 (stereo not drawn),1,24,3,-3%,-1%,0
O=C(OCC(=O)N1CCOCC1)c1ccc(Br)cc1,-17,-130*,10,-7%,6%,1
Cc1ccc(C(=O)N/C(=C\c2ccc(-c3cccc([N+](=O)[O-])c3)o2)C(=O)NCCCN2CCOCC2)cc1,41,5,-186*,-1%,-2%,0
CC(=O)N1CCN(c2nnc(-c3ccc(C)cc3)c3ccccc23)CC1,3,-3,-1,1%,-1%,2
Cc1ccc(-c2csc(NC(=O)c3cccc(S(=O)(=O)N4CCN(C)CC4)c3)n2)cc1,15,-2,-79*,-3%,1%,-1
O=C(NCCc1nc2ccccc2[nH]1)/C(=C/c1ccc(F)cc1)NC(=O)c1ccco1,-15,-72*,0,-1%,-4%,-1
CC[n+]1c(/C=C2/C=C(C)CC(C)(C)C2)sc2ccc(OC)cc21,11,-71*,2,-2%,-5%,0
COc1ccccc1C(=O)Nc1ccnn1C1CCN(C/C=C/c2ccccc2)CC1,2,-121*,-107*,.,-3%,1
O=C(CN(Cc1ccccc1)S(=O)(=O)c1ccc(Cl)cc1)NCC1CCCO1 (stereo not drawn),-7,0,-4,-7%,-5%,0
